We go through 24 molecules from PubChem BioAssay (NCATS).

Assay [1] concerns the target Luciferin 4-monooxygenase (Photinus pyralis) (UniProt P08659). Nature of the assay: Biochemical firefly luciferase enzyme assay for NPC (AID 624030). Also: nearly all actives have a fitted effect of over 70% in size. Also: potency is read from the fitted curve at half-maximal effect. In short, it runs like this:
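Direct inhibition of firefly luciferase enzyme (10 nM final, 50 mM Tris Acetate) assessed by luminescence within 5 minutes. Percent activity scaled between DMSO and PTC124 positive control, with concentration-effect curves classified by fit quality and response.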

The target of assay [2] is Thyroid hormone receptor beta (Homo sapiens) (UniProt P10828). Nature of the assay: qHTS assay for small molecule antagonists of thyroid hormone receptor beta signaling (AID 588547; active = well fitted inhibition curve with a large enough effect in the signal ratio, with a control signal flat, not every such curve was filed as active; the % refers to the signal ratio; also: potency is read from the fitted curve at half-maximal effect;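 as to activity change % (negative = inhibition): cells stimulated with 0.4 nM T3 agonist during compound exposure; series mostly up to about 77 µM; % is scaled to controls: 0 for no effect and ±100 for the full control effect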). Conditions: TR-UAS-bla HEK293, beta-lactamase ratio, antagonist mode, 18 h. In short, it runs like this:
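Inhibition of T3-driven (0.4nM final) beta-lactamase reporter activity was measured over 0.59 nM to 92 uM compound after 18 h at 37 C. The cells were GripTite HEK293 TR-UAS-bla in charcoal/dextran-stripped serum, with CCF4 ratio read-out and IC50 from Hill fits.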
A general note: Quantitative high-throughput screening tests each substance at several concentrations.

Assay [3] can be described thus: qHTS assay for small molecule activators of the p53 signaling pathway (AID 651743; active = well fitted activation curve with a large enough effect in the signal ratio, not every such curve was filed as active; the % refers to the signal ratio; also: series mostly up to about 92 µM; % of control where 0% means no effect). Particulars: HCT-116 p53RE-bla, beta-lactamase FRET ratio, 16 h; active compounds read high. The procedure, abridged: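 Read-out is fluorescence intensity from the LiveBLAzer B/G FRET substrate, added for 2 hours at room temperature after HCT-116 p53RE-bla cells had been incubated with compounds for 16 hours at 37 C.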

Assay [4] is described as follows: qHTS assay for environmental chemicals that activate the Aryl hydrocarbon Receptor (AhR) signaling pathway (AID 651777). Also: % of control where 0% means no effect; nearly all actives have a fitted effect of over 15% in size. Particulars: 1A2-DRE human hepatoma cells, luciferase, 24 h; active compounds read high. In short, it runs like this: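 Human hepatoma 1A2-DRE cells stably carrying a DRE/CYP1A2 promoter–luciferase reporter, 1,200 cells/well, exposed to compound 24 hr at 37 C. Luciferase read by One-Glo luminescence after 30 min at room temperature; increased signal marks AhR activation.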

For assay [5], the target named is Peroxisome proliferator-activated receptor alpha (Homo sapiens) (UniProt Q07869). Briefly: qHTS assay for small molecule agonists of the peroxisome proliferator-activated receptor alpha (PPARalpha) signaling pathway (AID 651778). Also: % of control where 0% means no effect. Conditions: PathHunter PPARalpha complementation, chemiluminescence, 6 h; max response: active compounds read high. The procedure, abridged: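 Chemiluminescence from complemented enzyme reported PPARalpha activation in cells after 6 hr of compound treatment at 37 C. The detection reagent was incubated for 60 min at room temperature, and compounds were scored as agonists.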

Assay [6] deals with Voltage-gated inwardly rectifying potassium channel KCNH2 (Homo sapiens) (UniProt Q12809). Briefly: qHTS Assay for Small Molecule Inhibitors of the Human hERG Channel Activity (AID 588834).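 Also: top concentration of the series differs between compounds; % is scaled to controls: 0 for no effect and ±100 for the full control effect; lower thallium flux fluorescence means stronger hERG block; nearly all actives have a fitted effect of over 50% in size.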 In short, it runs like this:
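hERG-BacMam U2OS, 2000 cells/well; 0.7X FluxOR loading 1 hr RT dark; cpd ~10 min 37 °C; stim buffer; FDSS fluorescence 2 min @ 1 s; AC50 Hill fit.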

The nature of assay [7]: qHTS assay for small molecule activators of the nuclear factor-kappa B (NF-kB) signaling pathway (AID 651749; active = well fitted activation curve with a large enough effect in the signal ratio; the % refers to the signal ratio; also: series mostly up to about 77 µM; % of control where 0% means no effect). Conditions: NF-kB-bla ME-180 cells, beta-lactamase FRET ratio, 16 h; active compounds read high. In short, it runs like this: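 Readout: beta-lactamase reporter driven by an NF-kB response element, detected fluorescently as loss of FRET. Cells were the ME-180 line, treated 16 hr at 37C with pin-transferred compound.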

A short description of assay [8]: qHTS assay for small molecule disruptors of the mitochondrial membrane potential - 1 hr assay (AID 651754; calls by dose curve; also: % is scaled to controls: 0 for no effect and ±100 for the full control effect; nearly all actives have a fitted effect of over 35% in size). The procedure, abridged: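 HepG2 cells, attached overnight, were exposed to compound for 1 hr at 37C, then stained 30 min with a potentiometric dye. Ratio of red aggregate (590nm) to green monomer (535nm) fluorescence reports membrane potential; collapse shifts signal toward green.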

Assay [9] is described as follows: qHTS assay for small molecule disruptors of the mitochondrial membrane potential - 5 hr assay (AID 651755; calls by dose curve; also: % is scaled to controls: 0 for no effect and ±100 for the full control effect; nearly all actives have a fitted effect of over 40% in size). The procedure, abridged:
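HepG2, 2,000 cells/well, overnight attach; cpd or DMSO 5 hr, 37C/5% CO2; Mito-MPS 30 min 37C; fluor 490/535 + 540/590 nm.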

In assay [10] the target is Tumor necrosis factor (Homo sapiens) (UniProt P01375). Briefly: qHTS assay to identify small molecules that stimulate Tumor Necrosis Factor-alpha (TNF-alpha) secretion (AID 651757; active = well fitted curve in the direction sought with a large enough effect in the signal ratio; the % refers to the signal ratio; also: 0% is about no effect). In short, it runs like this:
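THP-1 cells (3000/well) exposed to compounds 17 hrs at 37 C. Secreted TNF-alpha detected by HTRF with cryptate- and XL665-labeled anti-TNF-alpha antibodies after 3 hr at room temperature.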

The nature of assay [11]: qHTS assay to identify small molecules that stimulate interleukin-8 (IL-8) secretion (AID 651758; active = well fitted activation curve with a large enough effect in the signal ratio; the % refers to the signal ratio; also: 0% is about no effect). In short, it runs like this:
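Secreted IL-8 measured by TR-FRET sandwich (cryptate and XL665 antibodies) from THP-1 cells exposed to compound overnight (16 hrs, 37 C).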

Assay [12] can be described thus: S16 Schwann cell viability assay (CellTiter-Glo assay) (AID 624031).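 Also: series mostly up to about 58 µM; plate controls were DMSO-treated cells for no effect and cell-free wells for full effect; nearly all actives have a fitted effect of over 70% in size.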 The procedure, abridged: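 Native S16 rat Schwann cells, 500-750 cells/well in DMEM with 10% FBS, dosed with compound after overnight culture and incubated 24h at 37 degree Celsius/5% CO2. Viability by CellTiter-Glo luminescence; % activity normalized to no-cell wells and DMSO-treated cells.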
On the technique in general: ATP-based viability assays read luminescence as a measure of living cells.

Assay [13] in a line: S16 Schwann cell PMP22 intronic element firefly luciferase assay (AID 624032).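 Also: series mostly up to about 58 µM; plate controls were DMSO for no effect and PTC124 positive control mean for full effect; nearly all actives have a fitted effect of over 30% in size.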 In short, it runs like this: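 Luciferase reporter of PMP22 intronic-element expression in stably transfected S16 rat Schwann cells, read by ONE-Glo luminescence after 24 h compound exposure at 37 C. Activity scaled between DMSO (0%) and positive-control PTC124; concentration-effect curves quality-classified.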

A short description of assay [14]: S16 Schwann cell PMP22 intronic element beta-lactamase assay (AID 624044; calls by dose curve;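 also: 0% = DMSO and -100% = potassium clavulanate positive control; nearly all actives have a fitted effect of over 15% in size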). The procedure, abridged:
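Rat S16 Schwann cells with beta-Lac driven by a PMP22 intronic element, compound-treated 24 h at 37 °C. LiveBLAzer FRET B/G read: 460 nm normalized to potassium clavulanate vs DMSO; 535 nm FRET as viability; concentration-effect curves classified.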

Assay [15] in a line: qHTS assay for small molecule agonists of the antioxidant response element (ARE) signaling pathway (AID 651741; active = well fitted activation curve with a large enough effect in the signal ratio; the % refers to the signal ratio; also: % of control where 0% means no effect). In short, it runs like this:
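Quantitative HTS in HepG2 cells stably expressing an ARE-beta-lactamase reporter; 16 h compound exposure at 37 C, followed by 2 h room-temperature incubation with LiveBLAzer B/G FRET substrate and fluorescence measurement.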

Structures are written as SMILES. Where “and” joins values, the source holds several entries; their conditions need not be identical. Equal values may be shown once. A number with no mark means an inactive call. Results filed as inconclusive are left out. Calls of active or inactive are those of the source. Unless noted, calls follow the shape of the dose curve; as a rule, active = well fitted curve in the direction sought with a large enough effect; inconclusive = small, poorly fitted or top-dose-only effect, or another doubt; inactive = no such curve, though single readings can be large; an effect the other way counts as inactive or inconclusive.

Sequence of Peroxisome proliferator-activated receptor alpha (Homo sapiens) (Q07869 whole entry, looked up): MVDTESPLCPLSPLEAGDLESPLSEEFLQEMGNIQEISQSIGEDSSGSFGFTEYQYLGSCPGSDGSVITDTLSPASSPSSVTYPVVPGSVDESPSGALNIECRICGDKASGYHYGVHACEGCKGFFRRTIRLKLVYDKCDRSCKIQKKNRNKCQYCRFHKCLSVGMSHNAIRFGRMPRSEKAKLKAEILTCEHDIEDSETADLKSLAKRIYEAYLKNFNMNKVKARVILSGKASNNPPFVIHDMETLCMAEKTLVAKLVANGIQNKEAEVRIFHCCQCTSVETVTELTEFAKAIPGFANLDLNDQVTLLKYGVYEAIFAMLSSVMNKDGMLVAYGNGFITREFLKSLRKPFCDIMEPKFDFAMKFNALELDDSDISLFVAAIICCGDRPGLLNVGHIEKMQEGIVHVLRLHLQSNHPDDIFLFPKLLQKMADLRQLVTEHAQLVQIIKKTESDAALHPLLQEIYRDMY
Sequence of Thyroid hormone receptor beta (Homo sapiens) (P10828 whole entry, looked up): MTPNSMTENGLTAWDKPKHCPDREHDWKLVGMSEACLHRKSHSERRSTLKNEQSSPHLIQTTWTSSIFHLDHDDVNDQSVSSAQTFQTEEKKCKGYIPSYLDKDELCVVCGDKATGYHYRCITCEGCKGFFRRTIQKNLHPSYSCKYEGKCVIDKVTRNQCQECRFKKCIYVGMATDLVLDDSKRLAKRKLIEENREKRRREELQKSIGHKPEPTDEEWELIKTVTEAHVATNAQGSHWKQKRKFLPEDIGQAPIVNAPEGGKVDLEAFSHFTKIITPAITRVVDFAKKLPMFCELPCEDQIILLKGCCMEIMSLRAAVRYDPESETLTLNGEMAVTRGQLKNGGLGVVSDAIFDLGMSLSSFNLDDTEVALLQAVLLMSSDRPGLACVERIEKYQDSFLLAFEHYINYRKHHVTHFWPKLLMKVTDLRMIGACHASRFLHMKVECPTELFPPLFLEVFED
Sequence of Voltage-gated inwardly rectifying potassium channel KCNH2 (Homo sapiens) (Q12809 whole entry, looked up): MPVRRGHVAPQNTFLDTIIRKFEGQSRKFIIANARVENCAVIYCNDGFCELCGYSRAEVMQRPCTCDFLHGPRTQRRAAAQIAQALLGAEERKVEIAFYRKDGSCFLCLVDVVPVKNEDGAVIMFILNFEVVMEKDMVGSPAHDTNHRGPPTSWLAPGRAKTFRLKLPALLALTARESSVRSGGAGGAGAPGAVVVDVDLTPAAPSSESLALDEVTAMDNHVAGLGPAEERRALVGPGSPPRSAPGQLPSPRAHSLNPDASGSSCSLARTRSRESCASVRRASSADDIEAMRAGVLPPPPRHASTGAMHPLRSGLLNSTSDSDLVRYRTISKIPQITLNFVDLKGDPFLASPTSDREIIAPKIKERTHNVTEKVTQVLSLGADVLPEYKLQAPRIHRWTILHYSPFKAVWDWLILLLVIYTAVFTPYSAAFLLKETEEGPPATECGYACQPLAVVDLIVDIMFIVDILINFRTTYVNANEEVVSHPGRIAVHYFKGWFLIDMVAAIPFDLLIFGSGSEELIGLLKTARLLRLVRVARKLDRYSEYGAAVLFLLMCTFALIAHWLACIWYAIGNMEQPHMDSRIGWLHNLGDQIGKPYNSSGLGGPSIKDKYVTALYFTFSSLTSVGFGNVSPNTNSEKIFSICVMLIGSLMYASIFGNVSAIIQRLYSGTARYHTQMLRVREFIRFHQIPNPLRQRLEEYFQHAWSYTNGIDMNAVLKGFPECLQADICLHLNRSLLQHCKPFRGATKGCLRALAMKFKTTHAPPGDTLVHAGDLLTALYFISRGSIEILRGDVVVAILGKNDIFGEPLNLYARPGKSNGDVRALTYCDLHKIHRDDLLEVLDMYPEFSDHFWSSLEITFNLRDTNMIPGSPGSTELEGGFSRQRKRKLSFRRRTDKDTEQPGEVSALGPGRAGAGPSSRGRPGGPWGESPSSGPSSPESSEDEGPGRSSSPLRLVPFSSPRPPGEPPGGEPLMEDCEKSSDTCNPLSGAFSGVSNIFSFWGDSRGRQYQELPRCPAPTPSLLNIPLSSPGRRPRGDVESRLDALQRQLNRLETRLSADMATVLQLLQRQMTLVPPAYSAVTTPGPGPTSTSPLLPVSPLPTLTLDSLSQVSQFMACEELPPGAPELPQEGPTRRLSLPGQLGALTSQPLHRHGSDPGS
Sequence of Tumor necrosis factor (Homo sapiens) (P01375 whole entry, looked up): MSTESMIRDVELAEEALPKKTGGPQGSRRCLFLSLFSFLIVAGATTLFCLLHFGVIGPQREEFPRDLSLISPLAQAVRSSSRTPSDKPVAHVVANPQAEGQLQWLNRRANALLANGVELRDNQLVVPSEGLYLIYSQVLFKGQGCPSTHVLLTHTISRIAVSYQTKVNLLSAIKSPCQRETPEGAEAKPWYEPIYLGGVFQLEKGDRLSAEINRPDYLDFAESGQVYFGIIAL
Sequence of Luciferin 4-monooxygenase (Photinus pyralis) (P08659 whole entry, looked up): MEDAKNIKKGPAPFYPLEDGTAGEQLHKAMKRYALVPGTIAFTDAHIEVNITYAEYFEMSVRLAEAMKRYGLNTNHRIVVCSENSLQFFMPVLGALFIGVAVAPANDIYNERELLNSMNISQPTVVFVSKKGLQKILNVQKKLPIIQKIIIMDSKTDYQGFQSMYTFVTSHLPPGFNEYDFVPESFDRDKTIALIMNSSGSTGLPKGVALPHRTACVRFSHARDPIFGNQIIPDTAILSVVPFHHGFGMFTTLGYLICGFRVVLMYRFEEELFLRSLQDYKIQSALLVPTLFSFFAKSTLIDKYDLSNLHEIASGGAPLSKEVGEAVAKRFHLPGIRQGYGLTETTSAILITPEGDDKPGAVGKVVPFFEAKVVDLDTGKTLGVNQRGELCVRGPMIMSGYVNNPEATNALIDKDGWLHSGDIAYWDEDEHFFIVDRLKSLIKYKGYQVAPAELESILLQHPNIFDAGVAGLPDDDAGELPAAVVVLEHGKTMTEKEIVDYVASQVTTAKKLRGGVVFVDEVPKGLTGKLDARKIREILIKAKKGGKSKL

Regarding `O=C(O)c1cc2ccccc2c(Cc2c(O)c(C(=O)O)cc3ccccc23)c1O`, the Potency in [1] was 14.4 µM (active).

Regarding `CC(=O)S[C@@H]1CC2=CC(=O)CC[C@]2(C)[C@H]2CC[C@@]3(C)[C@@H](CC[C@@]34CCC(=O)O4)[C@H]12`, in assay [2], the Potency was 28.2 µM (active). The activation is 29.9% in assay [3] and -3.59% in [4]. The max response in [5] was -2.36%.

`O=C(O)CC(O)(CC(=O)O)C(=O)O`: the result in assay [6], in [8], in [9], in assay [10] and in assay [11] was inactive. The Potency entry in assay [1] is “inactive”. Moreover, the activation in assay [3] was -3% and -0.0659% and -0.0181%; in assay [7], -0.675% and 0.892% and -1.06%; in assay [4], 0.406% and -1.76% and 1.69%. Besides, the max response in [5] is -3.03% and 0.0721% and -1.17%.

`O=C(O)c1cccc(/C=C2/C[C@@H]3[C@@H](/C=C/[C@@H](O)C4CCCCC4)[C@H](O)C[C@@H]3O2)c1`: the Potency entry in assay [1] was “inactive”.

Turning to `CCCC(=O)N1CCCN(c2nc(N)c3cc(OC)c(OC)cc3n2)CC1`, the Potency result in [1] is “inactive”.

In the case of `CCOC(=O)COc1ccc2c(C)c(CCN(CC)CC)c(=O)oc2c1`, in assay [1], the Potency result was “inactive”.

Turning to `CCCOc1ccc2nc(NC(=O)OC)sc2c1`, the outcome in assay [6] and in assay [14] was inactive. For the same molecule, the Potency in assay [1] is 1.14 µM (active). Moreover, the Potency result in [12] and in [13] was “inactive” throughout.

Regarding `Cc1cc(Nc2ccccc2C(=O)O)ccc1Cl`, the Potency in assay [1] is 16.1 µM (active).

`CC1=C(C(=O)OCCN(Cc2ccccc2)c2ccccc2)C(c2cccc([N+](=O)[O-])c2)C(P2(=O)OCC(C)(C)CO2)=C(C)N1` (centres undefined): the Potency entry in assay [1] was “inactive”.

For the molecule `CCOC(=O)Nc1ccc2c(c1)N(C(=O)CN(C)C)c1ccccc1CC2`, in assay [1], the Potency entry is “inactive”.

`CCOc1ccc(N=C(C)Nc2ccc(OCC)cc2)cc1`: the Potency entry in assay [1] is “inactive”.

On to `CN=C(NC)NCc1ccccc1`, for which the Potency entry in assay [1] is “inactive”.

Consider `OCC(O)COc1ccc(Cl)cc1` (centres undefined), for which the Potency result in assay [1] is “inactive”.

Regarding `C1CNCCN1`, in [1], the Potency result is “inactive”.

On to `O=S(O)CNc1ccc(S(=O)(=O)c2ccc(NCS(=O)O)cc2)cc1`, for which the Potency result in assay [1] is “inactive”.

As for `c1ccc2c(CCC3CCNCC3)c[nH]c2c1`, in assay [1], the Potency entry was “inactive”.

For `O=P(O)(O)OC(Cn1cncn1)(Cn1cncn1)c1ccc(F)cc1F`, in assay [1], the Potency entry is “inactive”.

As for `Cc1ccc(C2(O)CCN(CCCC(=O)c3ccc(F)cc3)CC2)cc1`, in [1], the Potency entry was “inactive”.

Consider `CCC(C)C(C(=O)OCC[N+](C)(CC)CC)c1ccccc1` (centres undefined), for which the Potency entry in assay [1] was “inactive”.

In the case of `CC(=O)[C@@]1(O)CC[C@H]2[C@@H]3C=C(Cl)C4=CC(=O)CC[C@]4(C)[C@H]3CC[C@@]21C`, in [1], the Potency entry was “inactive”.

Take `COc1ccc(CNCC(O)COc2ccc3[nH]c(=O)ccc3c2)cc1OC` (centres undefined): the Potency entry in [1] was “inactive”.

As for `COC(C)=O`, the activity change % (negative = inhibition) in assay [2] is -1.11%. Also, the call in [6], in assay [10] and in assay [11] was inactive. Also, the Potency result in assay [1] and in assay [15] was “inactive” throughout. For the same molecule, the activation in assay [4] is 0.269%. The max response in assay [5] was 6.49%.

In the case of `CN(C)Cc1ccccc1`, the activity change % (negative = inhibition) in assay [2] was -0.727%. The outcome in assay [6], in [8], in [9] and in assay [10] was inactive. Moreover, the Potency result in [1] and in [15] was “inactive” throughout. Further, the figures for the activation in assay [3], in [7] and in assay [4] were -3.48%, 0.946% and -1.16%, respectively. For the same molecule, the max response in assay [5] was -9.3%.

As for `C=Cc1ccccc1`, the result in assay [6], in assay [10] and in assay [11] was inactive. Further, the Potency entry in [1] is “inactive”. In addition, the activation was -0.864% and -2.45% in [3]; -0.47% and -1.21% in assay [7]; 0.041% and 1.82% in [4]. Besides, the max response in [5] is -2.11% and 2.32%.
